Experimental data as given in PubChem BioAssay (NCI).
Compounds without any hit were thinned out: in the full panel of roughly 83,000, 20% have a hit.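 A percent growth of 40 corresponds to 60% growth inhibition; 0 means no net growth; -100 means all cells died. Active threshold: below 10.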 The source made the active and inactive calls.

How the values were obtained:
Test in all cases: NCI-60 one-dose screen, 48 h (100 = growth as untreated, 0 = no growth, -100 = all killed)
Details in all cases: 10 µM unless noted
SR leukemia = test system: SR leukemia
RPMI-8226 leukemia = test system: RPMI-8226 leukemia
OVCAR-8 ovarian = test system: OVCAR-8 ovarian
OVCAR-5 ovarian = test system: OVCAR-5 ovarian
OVCAR-4 ovarian = test system: OVCAR-4 ovarian
SK-OV-3 ovarian = test system: SK-OV-3 ovarian
IGROV1 ovarian = test system: IGROV1 ovarian
OVCAR-3 ovarian = test system: OVCAR-3 ovarian
HS 578T breast = test system: HS 578T breast
NCI/ADR-RES ovarian = test system: NCI/ADR-RES ovarian
T-47D breast = test system: T-47D breast
BT-549 breast = test system: BT-549 breast
MDA-MB-435 melanoma = test system: MDA-MB-435 melanoma
SW-620 colon = test system: SW-620 colon
MCF7 breast = test system: MCF7 breast
HCT-116 colon = test system: HCT-116 colon
HCC-2998 colon = test system: HCC-2998 colon
KM12 colon = test system: KM12 colon

Measured: growth

Cl/C(=N\Nc1ccccc1)c1ccccc1
inactive: SR leukemia 123% | RPMI-8226 leukemia 104% | OVCAR-8 ovarian 75.8% | OVCAR-5 ovarian 99.1% | OVCAR-4 ovarian 92.1% | SK-OV-3 ovarian 89.4% | IGROV1 ovarian 85.6% | OVCAR-3 ovarian 91.4% | HS 578T breast 108% | NCI/ADR-RES ovarian 82.9% | T-47D breast 89.9% | BT-549 breast 98.8% | MDA-MB-435 melanoma 80.6% | SW-620 colon 105% | MCF7 breast 87.4% | HCT-116 colon 102% | HCC-2998 colon 102%

CCCCCC(=O)Oc1ccc(/C(=C(\C)c2ccccc2)c2ccc(OCCN(CC)CC)cc2)cc1
inactive: SR leukemia 17.7% | RPMI-8226 leukemia 46.5% | OVCAR-8 ovarian 81.9% | OVCAR-5 ovarian 87.6% | OVCAR-4 ovarian 84% | SK-OV-3 ovarian 75.2% | IGROV1 ovarian 75.9% | OVCAR-3 ovarian 86.6% | HS 578T breast 35.6% | NCI/ADR-RES ovarian 74.2% | T-47D breast 39% | BT-549 breast 72.7% | MDA-MB-435 melanoma 70.3% | SW-620 colon 70.8% | MCF7 breast 29.6% | HCT-116 colon 50.7% | HCC-2998 colon 88.1% | KM12 colon 62%

O=C1c2cc3c(cc2-c2c1c1cc(F)c(F)cc1c(=O)n2C[C@H](O)CO)OCO3
active: SR leukemia -16.5% | RPMI-8226 leukemia -0.801% | OVCAR-8 ovarian 4.44% | OVCAR-5 ovarian 4.09% | OVCAR-4 ovarian 7.88% | SK-OV-3 ovarian -4.97% | IGROV1 ovarian 8.38% | OVCAR-3 ovarian -8.12% | NCI/ADR-RES ovarian -17% | T-47D breast -9.55% | BT-549 breast 0.808% | MDA-MB-435 melanoma -11% | MCF7 breast 3.86% | HCT-116 colon 3.5% | KM12 colon 5.01%
inactive: HS 578T breast 42.1% | SW-620 colon 11.7% | HCC-2998 colon 10.7%

CC1CN(Cc2ccco2)C(=S)N(c2ccccc2)C1=O (stereo unspecified)
inactive: SR leukemia 91.2% | RPMI-8226 leukemia 88.1% | OVCAR-8 ovarian 104% | OVCAR-5 ovarian 105% | OVCAR-4 ovarian 97% | SK-OV-3 ovarian 105% | IGROV1 ovarian 106% | OVCAR-3 ovarian 106% | HS 578T breast 101% | NCI/ADR-RES ovarian 108% | T-47D breast 83.1% | BT-549 breast 94.6% | MDA-MB-435 melanoma 100% | SW-620 colon 102% | MCF7 breast 102% | HCT-116 colon 88.9% | HCC-2998 colon 113% | KM12 colon 99.9%

COc1cc(NC(N)=NCC(C)(C)COc2ccc(C(F)(F)F)cc2)cnc1C#N
inactive: SR leukemia 49.8% | RPMI-8226 leukemia 46% | OVCAR-8 ovarian 81.8% | OVCAR-5 ovarian 65% | OVCAR-4 ovarian 65.8% | SK-OV-3 ovarian 66.4% | IGROV1 ovarian 43.9% | OVCAR-3 ovarian 67.5% | HS 578T breast 31.6% | NCI/ADR-RES ovarian 70.2% | T-47D breast 30.3% | BT-549 breast 75.4% | MDA-MB-435 melanoma 61.1% | SW-620 colon 69.9% | MCF7 breast 32.5% | HCT-116 colon 37.7% | HCC-2998 colon 18.9% | KM12 colon 57.6%

CCN(C(=O)CN1CCN(c2cc3c(cc2F)c(=O)c(C(=O)O)cn3CC)CC1)c1nc(-c2ccccc2)cs1
active: SR leukemia -11% | RPMI-8226 leukemia -3.49% | OVCAR-8 ovarian 7.67% | OVCAR-4 ovarian 3.24% | SK-OV-3 ovarian -2.59% | NCI/ADR-RES ovarian 5.3% | BT-549 breast 3.3% | MDA-MB-435 melanoma -13.9% | MCF7 breast 7.6%
inactive: OVCAR-5 ovarian 35.6% | IGROV1 ovarian 23.3% | OVCAR-3 ovarian 16.8% | HS 578T breast 13.6% | T-47D breast 11.9% | SW-620 colon 13.9% | HCT-116 colon 14% | HCC-2998 colon 19.6% | KM12 colon 12.7%

OCCNCCNc1c2ccccc2nc2ccccc12
inactive: SR leukemia 43.9% | RPMI-8226 leukemia 90.8% | OVCAR-8 ovarian 46.3% | OVCAR-5 ovarian 114% | OVCAR-4 ovarian 63.9% | SK-OV-3 ovarian 78% | IGROV1 ovarian 96.7% | OVCAR-3 ovarian 65.6% | HS 578T breast 88.4% | NCI/ADR-RES ovarian 89.1% | T-47D breast 39.6% | BT-549 breast 103% | MDA-MB-435 melanoma 89.4% | SW-620 colon 59.5% | MCF7 breast 23.4% | HCT-116 colon 37.7% | HCC-2998 colon 52.6% | KM12 colon 55.6%

Cc1cc2cc3cc(C)c(N(C)C)cc3nc2cc1N(C)C
active: RPMI-8226 leukemia -0.205% | IGROV1 ovarian -13.8% | OVCAR-3 ovarian -25.5% | T-47D breast 7.76% | BT-549 breast -11.6% | KM12 colon 3.92%
inactive: SR leukemia 25% | OVCAR-8 ovarian 22.5% | OVCAR-5 ovarian 53.9% | OVCAR-4 ovarian 32.4% | SK-OV-3 ovarian 17.7% | HS 578T breast 31.7% | NCI/ADR-RES ovarian 82.5% | MDA-MB-435 melanoma 29.1% | SW-620 colon 17.7% | MCF7 breast 13.5% | HCT-116 colon 13.7% | HCC-2998 colon 23.7%

Cc1ccc(-c2nc(/C=N/Nc3cc(C)nc4ccc(Cl)cc34)c(C)o2)cc1
inactive: SK-OV-3 ovarian 96.3% | BT-549 breast 97%
active: SR leukemia 0.444% | RPMI-8226 leukemia -48.6% | OVCAR-8 ovarian -88.6% | OVCAR-5 ovarian -65.4% | OVCAR-4 ovarian -90.8% | IGROV1 ovarian -69.7% | OVCAR-3 ovarian -80.8% | HS 578T breast -42.8% | NCI/ADR-RES ovarian -37.7% | T-47D breast -74.4% | MDA-MB-435 melanoma -95.6% | SW-620 colon -70.2% | MCF7 breast -84.4% | HCT-116 colon -54.3% | HCC-2998 colon -53.3% | KM12 colon -58.3%
